# Many of the other results were omitted from the sample, so hits are more common in it than they were.
# Dicer processing – blocks human Dicer maturation of pre-miR-21 | cat-ELCCA pre-miR-21 Dicer processing, chemiluminescence; hits give high values | z-score at 25 µM | actives 6% (n = 47,000) | AID 1347074; in the data active = z-score above about 3, passing the limit was not always enough;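 note: higher signal means more uncleaved substrate so more Dicer inhibition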
# Hits are given with their value; n = inactive.
SMILES,Dicer processing
Cc1cccc([N+](=O)[O-])c1-c1c(C)cccc1[N+](=O)[O-],n
CC1OCC/C1=N/OC(=O)Nc1c(Cl)cccc1Cl (stereo not drawn),n
CCOc1ccc(N2CC(c3nc4ccccc4n3CC)CC2=O)cc1 (stereo not drawn),n
O=C(O)c1ccc(S(=O)(=O)Nc2ccc3oc4c(c3c2)C(=O)CCC4)cc1,n
Cc1ccc(-c2cn3cc(-c4ccc(Br)cc4)nc3n2C)cc1,n
CC(C)(C)c1ccc(N2C(=N)SCC2=O)cc1,n
CNc1nsc(C(=O)c2ccc(Cl)cc2)c1N,n
O=C(Nc1cnn(Cc2ccc(F)cc2)c1)c1cc2n(n1)C(C(F)(F)F)CC(c1ccco1)N2 (stereo not drawn),n
Nc1nc(SCCCC(=O)NCCO)nc2sc3c(c12)CCCC3,5.5
Cc1ccc2ncnc(NC(CC(C)C)C(=O)O)c2c1 (stereo not drawn),n
Cc1cccc(C)c1OCCn1cncn1,3.27
CCCNC(=O)NCCN1CCNC1=O,n
S=c1nc2sc3c(c2c(Nc2ccccc2)[nH]1)CCCC3,n
Cc1ccc(CSc2n[nH]c(=O)[nH]c2=O)cc1,n
O=S(=O)(Cc1ccccc1)Nc1ccncc1,n
CCCS(=O)(=O)C/C(N)=N/OC(=O)Nc1ccc(Cl)cc1,n
CCOC(=O)C1=C(c2ccccc2)Nc2ncnn2C1c1cccc(Br)c1 (stereo not drawn),3.2
N#Cc1c(OCC(F)(F)F)ccc(Sc2ncccc2C(F)(F)F)c1OCC(F)(F)F,n
O=S(=O)(NCCCCNS(=O)(=O)c1cccc2cccnc12)c1cccc2cccnc12,5.5
CN1CCN(C(c2ccccc2)c2ccc(Cl)cc2)CC1 (stereo not drawn),n
N#Cc1nc(COc2ccc(F)cc2)oc1NCc1cccnc1,n
CC(C)(C)C1CCc2c(sc(NC(=O)CCC(=O)O)c2C(=O)Nc2ccccc2Cl)C1 (stereo not drawn),n
CCOC(=O)c1ccc(NC(=S)N2CCN3C(=O)c4ccccc4C32c2ccccc2)cc1 (stereo not drawn),n
CCCCc1nc(SCC(=O)NC2CCCCC2)n[nH]1,n
Cc1cc(=O)n2[nH]c(-c3cccs3)cc2n1,n
SMILES,Dicer processing
CCCOC(=O)Cn1nnc2sc3c(c2c1=O)CCCC3,n
Cc1cc(F)ccc1S(=O)(=O)N(C(=O)c1ccncc1)c1ccc2oc(=O)sc2c1,6.54
Cc1cc(=O)oc2c1c(C(F)(F)F)nn2C,n
COC(=O)c1cc2c(N)c(C(=O)c3ccc(C)cc3)sc2nc1C(OC)OC,n
O=C(Nc1cc(Cl)ccc1O)C1CC(c2cccc(Br)c2)=NO1 (stereo not drawn),3
Cc1ccc2ccc(C(Nc3cccc(Cl)c3)c3ccccn3)c(O)c2n1 (stereo not drawn),n
CCc1ccc(CN2CCC(N3CCCC(C)C3)CC2)cc1 (stereo not drawn),n
Cc1nc(Nc2nc3ccccc3o2)nc(-c2ccc(Cl)cc2)c1C#N,n
Cc1ccc(C2=NN(C(=O)CCCC(=O)O)C(c3ccc(Br)cc3)C2)cc1 (stereo not drawn),n
O=C(O)C1C2C=CC(O2)C1C(=O)NCc1ccncc1 (stereo not drawn),n
Cc1ccc(-c2cn3c4ccccc4nc3n2CCO)cc1,n
S=C(N/N=C/c1c[nH]c2ccccc12)NC1CC1,n
Cc1ccc(C2=NN3C(C2)c2cc(Br)ccc2OC3c2ccncc2)s1 (stereo not drawn),4.3
Cc1cccc2c1N(C(=S)Nc1cccc(Cl)c1)CCC2,n
C(=N\OCc1nnc(-c2ccc3ccccc3c2)o1)/c1cccc2c1OCO2,n
Cc1ccc2nc(S/C=C/C(=O)c3cccc(Br)c3)[nH]c2c1,3.5
CN(Cc1ccc(-n2cccn2)cc1)C(=O)c1cnn2c(C(F)(F)F)cc(-c3ccco3)nc12,n
Cn1c(-c2ccc(Br)cc2)cnc1NCc1ccc(F)cc1,3.12
COc1ccc2c(c1)c(C(=O)CNc1nccs1)c(C)n2C,n
Nc1ccc2nc(CCC(=O)O)[nH]c2c1,n
S=C(NCCc1ccccc1)Nc1cccc(Cl)c1Cl,n
Fc1cccc2c(OC3CCN(Cc4ccccc4)CC3)cc(C(F)(F)F)nc12,n
COc1ccc(-c2csc3nc(-c4ccc(F)cc4)oc(=O)c23)cc1,n
Nc1cc(=O)n(Cc2ccccc2)c(=O)n1-c1ccccc1,n
Cc1cc(C)c(S(=O)(=O)Nc2cccc(-c3cn4ccccc4n3)c2)c(C)c1,3.7
SMILES,Dicer processing
CC1CN(c2ncnc3sc4c(c23)CCCC4)CC(C)O1 (stereo not drawn),n
COc1ccc(-c2nc3n(n2)C(c2ccc(Cl)cc2)C2=C(CCCC2=O)N3)cc1 (stereo not drawn),n
Cc1cc(Nc2ccc(I)cc2F)c2ccccc2n1,n
CC(C)Cn1c(NCCN(C)C)nc2c1c(=O)[nH]c(=O)n2C,4.3
Nc1nnc(SCC(=O)Nc2ccc(F)c(F)c2F)s1,n
S=C(Nc1ccc(Cl)cc1)SCc1c(Cl)cccc1Cl,n
COc1ccc(C2C(C(=O)OC3CCCCC3)=C(C)NC3=C2C(=O)CC(C)(C)C3)cc1O (stereo not drawn),n
Cc1ccc(S(=O)(=O)N(C(=O)C(C)C)c2ccc3oc(=O)sc3c2)cc1,n
O=C1CCC(=O)N1CNc1ccccc1C(F)(F)F,n
C=CCOC(=O)COc1ccc2c(c1)oc(=O)c1ccccc12,n
Cc1ccn2c(-c3csc(Nc4ccc(O)cc4)n3)c(C)nc2c1,7.1
CCOC(=O)C1=C(C)NC2=C(C(=O)CCC2)C1c1ccc(C(=O)OC)cc1 (stereo not drawn),n
CC(c1ccccc1)n1c(C2CC(=O)N(c3ccccc3)C2)nc2ccccc21 (stereo not drawn),4.7
CC1=NN(c2ccc(C(=O)O)cc2)C(=O)C1,n
O=C(CSC1=NCCc2ccccc21)c1ccc(Cl)c(Cl)c1,n
Cc1c(CCC(C)C)c(-n2ccnc2)n2c(nc3ccccc32)c1C#N,3.46
COc1ccc(-c2cnc(NCc3ccc(Cl)cc3)n2C)cc1,n
CCOC(=O)c1ccc(Oc2ncc(C(F)(F)F)cc2Cl)cc1,n
CC(C)(C)c1ccc(-c2nc(NCCN3CCOCC3)c3ccccc3n2)cc1,n
CN1CCN(C(c2cccs2)c2ccc3cccnc3c2O)CC1 (stereo not drawn),n
Cn1c(-c2ccccc2)cnc1NCc1ccc(Br)cc1,n
Cc1nc2ncccn2c1-c1csc(Nc2ccc(O)cc2)n1,n
O=C(c1ccco1)N1CCN(Cc2ccc3c(c2)OCO3)CC1,6.2
CSc1nc(-c2ccccc2)cc(=O)[nH]1,n
COc1ccc(S(=O)(=O)Nc2ccc3oc4c(c3c2)CCCC4)cc1,n
Cn1nnnc1SCCNCc1cccc(OCc2ccccc2Cl)c1,n
O=C(O/N=C/c1ccc2c(c1)OCO2)C1c2ccccc2Oc2ccccc21,n
CC(C)(CC(=O)O)CC(=O)Nc1ccc2c(c1)OCO2,n
Cc1cc(C)c(Nc2ncc(-c3ccc4c(c3)OCCCO4)s2)c(C)c1,n
COc1ccc(C(=O)Oc2ccc3c(=O)c(Oc4ccccc4Br)coc3c2)cc1OC,3.1

# Source: PubChem BioAssay
